Data reported in PubChem BioAssay AID1851 (National Center for Advancing Translational Sciences (NCATS), 2009).
In all, about 16,000 compounds went through this assay and about 2,600 (16%) were called active. About 20% were inconclusive and are not listed. Calls follow the shape of the dose curve; as a rule, active = well fitted curve in the direction sought with a large enough effect; inconclusive = small, poorly fitted or top-dose-only effect, or effect the other way; inactive = no such curve, though single readings can be large or run the other way. The list is a sample of the results. The source holds several records for some structures; these can differ, active in one and inactive in another.

target: Cytochrome P450 2D6 (Homo sapiens) (UniProt P10635); assay: Cytochrome panel assay with activity outcomes; details: recombinant CYP, pro-luciferin dealkylation, luminescence, p450-cyp2d6; series mostly up to 57.1 µM; activity, negative = inhibition: at the top concentration
% is scaled to controls: 0 for no effect and ±100 for the full control effect.

Sequence of Cytochrome P450 2D6 (Homo sapiens) (P10635 whole entry, looked up): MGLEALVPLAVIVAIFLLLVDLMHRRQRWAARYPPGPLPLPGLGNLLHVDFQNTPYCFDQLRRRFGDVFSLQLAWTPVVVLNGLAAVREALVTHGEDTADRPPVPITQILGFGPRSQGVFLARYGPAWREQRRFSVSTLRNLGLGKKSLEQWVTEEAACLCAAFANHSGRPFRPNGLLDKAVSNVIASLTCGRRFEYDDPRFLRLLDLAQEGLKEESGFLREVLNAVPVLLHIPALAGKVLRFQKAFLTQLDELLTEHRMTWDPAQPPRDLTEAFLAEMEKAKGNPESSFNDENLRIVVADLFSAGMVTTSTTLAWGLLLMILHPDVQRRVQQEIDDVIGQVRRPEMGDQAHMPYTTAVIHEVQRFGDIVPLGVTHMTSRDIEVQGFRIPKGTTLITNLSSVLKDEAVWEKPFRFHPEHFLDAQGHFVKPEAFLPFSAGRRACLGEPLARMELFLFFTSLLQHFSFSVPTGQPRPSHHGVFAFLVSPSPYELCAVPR

| SMILES | activity, negative = inhibition | AC50 |
| --- | --- | --- |
| COc1ccc(NC(=O)CC2C(=O)N(c3cccc(OC)c3)C(=O)N2C2CCCCC2)cc1 (centres undefined) | -8.55% (inactive) | – |
| NC(=S)c1ccc[n+]([C@@H]2O[C@@H](COP(=O)([O-])OP(=O)(O)OC[C@@H]3O[C@@H](n4cnc5c(N)ncnc54)[C@@H](OP(=O)(O)O)[C@H]3O)[C@@H](O)[C@H]2O)c1 | -0.503% (inactive) | – |
| Cc1ccnc2nc(C(=O)OCC(=O)Nc3ccc4c(c3)OC(F)(F)O4)nn12 | -21.3% (inactive) | – |
| Cc1nc2cncnc2n(-c2ccccc2)c1=O | -8.35% (inactive) | – |
| CCOc1ccc(NC(=O)c2ccc(OC)cc2)cc1 | -3.36% (inactive) | – |
| Cc1ccc2oc(-c3cccc(NC(=S)NC(=O)/C=C/c4ccco4)c3)nc2c1 | 17.9% (inactive) | – |
| CCOC(=O)N/N=C1/C[C@@H](O)[C@@H](O)[C@@H]2[C@@H]3C(=O)N(C(C)(C)C)C(=O)[C@H]3CC[C@@H]12 | -10.6% [at 11.4 µM] (inactive) | – |
| Cc1nn(Cc2ccc(Cl)cc2)c(C)c1NC(=O)CSc1nc2c(c(C(F)(F)F)n1)CCc1ccccc1-2 | -21.3% (inactive) | – |
| O=C(Nc1ccc2nc(SCc3ccc(Cl)cc3)sc2c1)c1ccccc1C(=O)N1CCOCC1 | -22.4% (inactive) | – |
| O=C(O)c1cc2cc(OCc3ccccc3)ccc2[nH]1 | -1.31% (inactive) | – |
| Cc1ccc(NC(=O)C2CCN(S(=O)(=O)c3c(C)n[nH]c3C)CC2)nc1 | -1.65% (inactive) | – |
| N=C1SCC(=O)N1c1nc(-c2ccccc2)cs1 | 7.13% (inactive) | – |
| CCC(Sc1nc(=O)cc(N)n1CCc1ccccc1)C(=O)Nc1ccccc1C#N (centres undefined) | – | 15.8 µM (active) |
| Cc1ccc(OC(=O)c2cccc(C(=O)Oc3ccc(C)cn3)n2)nc1 | -6.82% (inactive) | – |
| Cc1ccc(Cl)cc1N1CCN(S(=O)(=O)c2ccc3c(c2)OCCO3)CC1 | 7.2% (inactive) | – |
| Cc1cc(OC(=O)c2ccc(Cl)cc2Cl)nc(C)n1 | -22.9% (inactive) | – |
| CN(C)Cc1ccccc1-c1ccc2ncnc(NC3CCNCC3)c2c1 | – | 10 µM (active) |
| CCOc1ccc2nc(N3CCCCCC3)sc2c1 | – | 1 µM (active) |
| C[C@@H]1/C=C\CC(=O)OC[C@H](C)C(=O)N2CCC[C@@H]2C(=O)OC1 | 7.63% [at 11.4 µM] (inactive) | – |
| COc1ccc2nc(/N=C\N(C)C)sc2c1 | – | inactive |
| O=c1c(-c2cccc(Cl)c2)nc2cncnc2n1-c1ccccc1 | -20.1% (inactive) | – |
| Cc1ccccc1N1CCN(C(=O)c2ccccc2NC(=O)/C=C\C(=O)O)CC1 | 2.71% (inactive) | – |
| CC1(C)O[C@H]2C[C@@H]3[C@H]4CCC5=CC(=O)CC[C@@]5(C)[C@]4(F)[C@@H](O)C[C@@]3(C)[C@@]2(C(=O)CCl)O1 | -10.6% [at 25.6 µM] (inactive) | – |
| CC(C)Oc1ccc(C(=O)Nc2ccc(NC(=O)c3ccco3)c(Cl)c2)cc1 | -23.4% (inactive) | – |
| Cn1c(CCNC(=O)c2ccccc2Cl)n[nH]c1=S | -4.47% (inactive) | – |
| O=C(NCc1n[nH]c(=S)n1-c1cccc(Cl)c1)c1ccc(S(=O)(=O)N2CCCC2)cc1 | 4.31% (inactive) | – |

| SMILES | activity, negative = inhibition | AC50 |
| --- | --- | --- |
| COc1ccc(NC(=O)N2CC[C@@]3(CCCN(C(C)=O)C3)C2)cc1 | 0.963% (inactive) | – |
| C[C@@H](C(=O)O)c1ccc(C[C@@H]2CCCC2=O)cc1 | 17.2% (inactive) | – |
| N#Cc1cccc(NC(=O)N2CC3(CCN(C(=O)c4ccco4)CC3)C2)c1 | -5.53% (inactive) | – |
| Cc1c(CCC(C)C)c(-n2ccnc2C)n2c(nc3ccccc32)c1C#N | -7.46% (inactive) | – |
| CCOc1cc(NC(=S)NCC2CCCO2)c(OCC)cc1NC(=O)c1ccccc1C (centres undefined) | -28.8% (inactive) | – |
| CC(C)C(NS(=O)(=O)c1cccc2nsnc12)C(=O)N1CCc2ccccc2C1 (centres undefined) | -3.17% (inactive) | – |
| CN1CCN(Cc2nc3cccc4c3c([n+]2[O-])-c2ccccc2-4)CC1 | -3.37% [at 11.4 µM] (inactive) | – |
| Cc1cc(C)cc(-n2nnc(C(=O)NCc3ccccc3Cl)c2N)c1 | -18.7% (inactive) | – |
| O=C(CSc1nc2ccccc2o1)Nc1nc2ccccc2s1 | -22.6% (inactive) | – |
| Cc1ccccc1C(=O)NC(NCc1ccco1)C(Cl)(Cl)Cl (centres undefined) | -0.249% (inactive) | – |
| O=C(Nc1ccc([N+](=O)[O-])cc1Cl)c1cc(Cl)ccc1O | – | 31.6 µM (active) and inactive |
| CCCc1nnc(SCC(=O)N2CCCC(C)C2)n1CC1CCCO1 (centres undefined) | 11.4% (inactive) | – |
| CC1(C)CCC(C)(C)c2cc(C(=O)Nc3ccc(C(=O)O)cc3)ccc21 | -18.8% (inactive) | – |
| CCn1c(-c2ccc3ncccc3c2)n[nH]c1=S | -1.86% (inactive) | – |
| N#Cc1cccc(-c2nc3cnc(N4CCNCC4)nc3n(C3CC3)c2=O)c1 | 2.08% (inactive) | – |
| N#Cc1cccc(-c2nccc(-n3ccnc3)n2)c1 | – | 12.6 µM (active) |
| CCCCCCN(CCCCCC)C(=O)Cc1c(-c2ccc(F)cc2)[nH]c2ccccc12 | -3.8% (inactive) | – |
| CCCNC(=O)c1c(C)cc(=O)oc1C | -29% (inactive) | – |
| Cc1ccc(NC(=O)NNS(=O)(=O)c2ccc(Br)cc2)cc1 | -4.79% (inactive) | – |
| O=C(CCNS(=O)(=O)c1cccs1)N1CCc2ccccc2C1 | – | 12.6 µM (active) |
| COc1ccc(C(=O)N2CCC3(CC2)CN(C(=O)Nc2ccccc2)C3)cc1 | -0.471% (inactive) | – |
| O=C(N/N=C/c1ccco1)/C(=C/c1cccc([N+](=O)[O-])c1)NC(=O)c1ccccc1 | -15.4% (inactive) | – |
| CC1CCCCN1c1nc(-c2ccncc2)nc2ccccc12 (centres undefined) | – | 7.94 µM (active) |
| CCCn1nc(NC(=O)CC(C)C)c2cc3ccccc3nc21 | -8.32% (inactive) | – |
| C/C(=N\NC(=O)c1ccc(Br)cc1)c1ccccc1 | -29.7% (inactive) | – |
| O=C(COC(=O)c1cccnc1)c1ccc(Cl)c(Cl)c1 | – | 2.51 µM (active) |

| SMILES | activity, negative = inhibition | AC50 |
| --- | --- | --- |
| COCC(=O)N1CCC2(CCCN(Cc3ccccc3)C2)CC1 | -3.92% (inactive) | – |
| O=c1c(-c2cccc(F)c2)nc2cncnc2n1Cc1ccccc1Cl | -3.25% (inactive) | – |
| CCOc1ccc(Cc2nc(C)c(CC(=O)N3CCOCC3)c(=O)[nH]2)cc1 | -12.7% (inactive) | – |
| CCC(=O)NC(=S)N1CCN(c2ccc([N+](=O)[O-])cc2Cl)CC1 | -14.4% (inactive) | – |
| Nc1ccc(Nc2ccccc2)cc1 | -17.3% (inactive) | – |
| CC(C)OCCCn1c(=S)[nH]c2ncccc2c1=O | -7.67% (inactive) | – |
| O=C(CNC(=O)c1ccco1)OCc1c(F)cccc1Cl | -19.8% (inactive) | – |
| S=C(Nc1ccc2c(c1)Cc1ccccc1-2)Nc1ccc2c(c1)Cc1ccccc1-2 | 1.03% [at 11.4 µM] (inactive) | – |
| CNc1ncnc2ccc(-c3cccc(OC)c3)cc12 | – | 15.8 µM (active) |
| FC(F)(F)c1nnc2c(Sc3ccccc3)nc3ccc(Cl)cc3n12 | 7.73% (inactive) | – |
| Nc1c(S(=O)(=O)c2ccccc2)c2nc3ccccc3nc2n1Cc1ccco1 | – | 25.1 µM (active) |
| COc1ccc(C(=O)Nc2ccc(C(=O)OCC(=O)c3ccccc3)cc2)cc1 | -25.3% (inactive) | – |
| c1ccc(CN2CCC3(CCCc4ccccc43)CC2)cc1 | – | 0.251 µM (active) |
| COCCCNC(=O)c1c(NC(=O)c2cccs2)sc2c1CCCC2 | -17.3% (inactive) | – |
| CC(C)C[C@H](NC(=O)[C@@H]1O[C@H]1C(=O)O)C(=O)NCCCCN=C(N)N | 13.8% (inactive) | – |
| Cc1cc(C)n(-c2cc(N3CCN(S(=O)(=O)c4ccc(C)c(C)c4)CC3)ccc2[N+](=O)[O-])n1 | – | 0.501 µM (active) |
| O=C(NC1CCCc2ccccc21)c1ccc(=O)[nH]c1 (centres undefined) | – | 28.2 µM (active) |
| CCC(C(=O)N1CCOCC1)n1c(C(=O)OC)cc2occc21 (centres undefined) | -3.34% (inactive) | – |
| NC1=N[C@H](c2ccc(Cl)cc2)N(c2ccc(S(=O)(=O)Nc3ncccn3)cc2)C(N)=N1 | -2.11% [at 11.4 µM] (inactive) | – |
| CS[C@]12C(=O)C[C@]3(C)[C@@H](CC[C@@]3(O)C(=O)CO)[C@@H]1CCC1=CC(=O)CC[C@]12C | 0.401% [at 11.4 µM] (inactive) | – |
| CC(=O)Nc1ccc(N2C(=O)CSC2c2c(F)cccc2Cl)cc1 (centres undefined) | -25.8% (inactive) | – |
| CCOC(=O)Cc1cc(=O)n2[nH]c(C)c(C#N)c2n1 | -21% (inactive) | – |
| CC(=O)O[C@]1(C)N=NC2(CCCCC2)O1 | -4.7% [at 11.4 µM] (inactive) | – |
| COc1ccc(-c2cc([C@H](O)[C@@H]3CCCCN3)c3ccccc3n2)cc1 | – | 3.16 µM (active) |
| CC(C(=O)NC1CCCC1)N(C(=O)c1ccc(-c2ccccc2)[nH]1)c1ccccc1F (centres undefined) | -20.3% (inactive) | – |
| Cc1ccc(C)c(-c2cc(C(=O)Nc3sc(C)c(C)c3C(N)=O)c3ccccc3n2)c1 | – | inactive |

| SMILES | activity, negative = inhibition | AC50 |
| --- | --- | --- |
| O=C(Nc1ccc(Cl)cc1Cl)c1cccc(N2C(=O)C=CC2=O)c1 | -19.8% (inactive) | – |
| O=C(N/N=C1\CCCc2ccccc21)c1ccc([N+](=O)[O-])cc1Cl | 3.67% (inactive) | – |
| CC(C)(C)c1ccc(C(=O)N2CCC(C(=O)NCCC3=CCCCC3)CC2)cc1 | – | 22.4 µM (active) |
| CCCCOc1ccccc1C1CC(=O)NC2=C1C(=O)CCC2 (centres undefined) | -1.31% (inactive) | – |
| CCC(C)NS(=O)(=O)c1ccc(OCC(=O)Nc2ccc3c(c2)OCCO3)cc1 (centres undefined) | -22.9% (inactive) | – |
| CCOC(=O)N1CCN(C(=O)c2cccn3c(=O)c4cc(Cl)ccc4nc23)CC1 | – | inactive |
| CCCCCCCCCCCCCCCCCCNC(=O)OC[C@@H](COP(=O)([O-])OCC[n+]1ccsc1)OC | 0.351% (inactive) | – |
| O=C(COC(=O)c1cccnc1Nc1cccc(C(F)(F)F)c1)NCc1ccc2c(c1)OCO2 | – | 1.12 µM (active) |
| COC(=O)c1cc(NC(=O)CC2NC3CCCCC3NC2=O)cc(C(=O)OC)c1 (centres undefined) | 10.9% (inactive) | – |
| Nc1cc(S(=O)(=O)O)cc2ccc(S(=O)(=O)O)cc12 | -8.48% [at 11.4 µM] (inactive) | – |
| c1ccc2c(c1)C(=Nc1ccc(N=C3c4ccccc4-c4ccccc43)cc1)c1ccccc1-2 | -8.16% [at 11.4 µM] (inactive) | – |
| COc1cccc(N=c2oc3c(C)ncc(CO)c3cc2C(N)=O)c1 | -2.53% (inactive) | – |
| CCC(C)C(NS(=O)(=O)c1ccc(C)cc1)C(=O)Oc1ccc2c3c(c(=O)oc2c1)CCC3 (centres undefined) | -13.9% (inactive) | – |
| Cc1c(-c2ccc(F)cc2)nc(N)c(C#N)c1-c1cccs1 | -11% (inactive) | – |
| CCOC(=O)CCCc1c[nH]c2ccccc12 | – | 17.8 µM (active) |
| Cc1ccc(C(C(=O)NCc2ccco2)N(C(=O)CNC(=O)c2cccs2)c2ccc(C)cc2)cc1 (centres undefined) | 6.82% (inactive) | – |
| Cc1ccccc1NC(=O)C1CC(=O)N(c2ccc3c4c(cccc24)CC3)C1 (centres undefined) | -28% (inactive) | – |
| CO[C@H]1COC(=O)[C@H](C)NC(=O)C/C=C\[C@@H](C)[C@@H](NS(=O)(=O)c2ccc(C)cc2)COC(=O)C/C=C\[C@@H]1C | 6.92% [at 11.4 µM] (inactive) | – |
| Cc1ccc(C)c(NC(=O)C2CC(O)CN2C(=O)OC(C)(C)C)c1 (centres undefined) | 4.88% (inactive) | – |
| CCCc1nc(SCC(=O)NNC(=O)C2CCCCC2)c2ccccc2n1 | 7.9% (inactive) | – |
| NC(=O)NC(=O)[C@H]1CCCC[C@@H]1C(=O)O | -4.03% [at 11.4 µM] (inactive) | – |
| CCn1c(CCCc2nc3c([nH]2)c(=O)n(C)c(=O)n3C)nc2c1c(=O)n(C)c(=O)n2C | 8.15% [at 11.4 µM] (inactive) | – |
| CCOC(=O)CCN1C(=O)[C@H]2[C@H]3[C@H](O)[C@H](O)C/C(=N/OC[C@@H](O)COCc4ccco4)[C@H]3CC[C@@H]2C1=O | 8.09% [at 11.4 µM] (inactive) | – |
| c1ccc(CSc2nnc(-c3sccc3-n3cccc3)o2)cc1 | – | 14.1 µM (active) |
| CC1(C)c2ssc(=S)c2-c2ccccc2N1C(=O)CSC1=NCCS1 | -7.47% (inactive) | – |
| Cc1ccc(C2CC(C(F)(F)F)n3nc(C(=O)NCCN4CCOCC4)cc3N2)cc1 (centres undefined) | 0.576% (inactive) | – |
